From PubChem BioAssay (Tox21)
Results filed as inconclusive are left out. Entries that show only a call come without a potency. The source made the active and inactive calls. Calls follow the shape of the dose curve; as a rule, active = well fitted activation curve with a large enough effect in the repeat runs; inconclusive = weak or mixed curves; inactive = flat fitted curve, though single readings scatter.

Test: A CellTox Green Cytotoxicity Assay to monitor cytotoxicity in HepG2 cells - 32 hour (AID 1224883); also: nearly all actives have a fitted effect of over 50% in size
Settings: CellTox Green fluorescence; series mostly up to 76.8 µM
Excerpt: National Center for Advancing Translational Sciences [NCATS]
NIH Chemical Genomics Center [NCGC]
U.S. Environmental Protection Agency [EPA]
National Institutes of Environmental Health Sciences [NIEHS]
National Toxicology Program [NTP]
Cell-based models are critical for drug discovery. Determining the natural cytotoxic effects resulting from test compounds is an essential research activity. A CellTox Green Cytotoxicity Assay to monitor cytotoxicity in real time of continues cell culture during 40 hours of the compound treatment was used to screen Tox21 10K library compounds in HepG2 cells. CellTox Green Cytotoxicity Assay is a nonlytic, homogeneous, biofluorescent method to measure cytotoxicity in cell culture after experimental manipulation. The assay system uses a proprietary asymmetric cyanine dye that is excluded from viable cells but preferentially stains the dead cell's DNA. […] Viable cells produce no appreciable increases in fluorescence. Therefore, the fluorescence signal produced by the binding interaction with dead cell DNA is proportional to cytotoxicity.
The mixture of HepG2 cell suspension and reagents were dispensed at 600cells/6 ul/well in 1536-well tissue culture treated black solid bottom plates using a Multidrop dispenser. After the assay plates were incubated at a 37 C/5% CO2 incubator for 5 hours, 23 nL of compounds dissolved in DMSO, positive and negative controls was transferred to the assay plate by a pintool work station. The plates were incubated at 37 C for 40 hours. The fluorescence intensity were measured at 0h, 8h, 16h, 24h, 32h and 40h time points using ViewLux plate reader during compound treatment.

Row | SMILES | Potency
1 | C/C(=N\NC(=O)Nc1cc(F)cc(F)c1)c1ncccc1C(=O)O | inactive
2 | CC(C)(N)Cc1ccc(Cl)cc1 | inactive
3 | CC(C)NCC(O)c1ccc([N+](=O)[O-])cc1 (stereo not given) | inactive
4 | Clc1ccc(C(Cl)(Cl)Cl)cn1 | inactive
5 | NC1(c2ccccc2)CCCCC1 | inactive
6 | CC(C)(C)NC[C@H](O)c1ccc(O)cc1Cl | inactive
7 | O=C(O)c1c(Cl)ccc2cc(Cl)cnc12 | inactive
8 | C=CC=O | inactive
9 | COc1ccc2c(C(=O)c3ccc(Cl)cc3)c(C)n(CC(=O)O)c2c1 | inactive
10 | C[C@@H](N)[C@@H](O)c1ccccc1 | inactive
11 | C1CN2CCC1CC2 | inactive
12 | C#CCOC(=O)/C=C(C)/C=C/CC(C)CCCC(C)C (stereo not given) | inactive
13 | CC(O)CCl (stereo not given) | inactive
14 | CS(=O)(=O)Cl | inactive
15 | CN(C)CCc1c[nH]c2cccc(OP(=O)(O)O)c12 | inactive
16 | CCc1ccc(C2CCNCC2)cc1 | inactive
17 | CCCC[N+](=O)[O-] | inactive
18 | CCCCCCCCBr | inactive
19 | COP(=O)(O)OC | inactive
20 | COc1cc(CC(C)N)cc(OC)c1OC (stereo not given) | inactive

Row | SMILES | Potency
21 | CCOC(=O)COc1ccc(Cl)cc1Cl | inactive
22 | CCCCCCCC(=O)Cl | inactive
23 | CCCCCCC1CCOC1=O (stereo not given) | inactive
24 | O=C(Cl)CCl | inactive
25 | O=C(Cl)OCc1ccccc1 | inactive
26 | COc1cc(CCN)cc(OC)c1OC | inactive
27 | CCN(CCO)CCn1c(Cc2ccccc2)nc2c1c(=O)n(C)c(=O)n2C | inactive
28 | O=C(O)C(Cl)Br (stereo not given) | inactive
29 | O=C(Cl)/C=C/C(=O)Cl | inactive
30 | C=C1C[C@@H]2[C@H](CC[C@]3(C)C(=O)CC[C@@H]23)[C@@]2(C)C=CC(=O)C=C12 | inactive
31 | CCC(C(N)=O)N1CCCC1=O (stereo not given) | inactive
32 | CC(Cc1ccccc1)NCCCCl (stereo not given) | inactive
33 | ClCOCCl | inactive
34 | CN1C(=O)COc2c(C(=O)NC3CN4CCC3CC4)cc(Cl)cc21 (stereo not given) | inactive
35 | CCOP(=S)(OCC)Oc1ccc(Cl)cc1Cl | inactive
36 | O=C(NC(=O)c1c(F)cccc1F)Nc1cc(Cl)c(F)c(Cl)c1F | inactive
37 | COC(=O)[C@@H](N)CCCN/C(N)=N/[N+](=O)[O-] | inactive
38 | O=P(O)(O)c1ccccc1 | inactive
39 | CC(C)c1ccc(O)cc1 | inactive
40 | CCN(CCO)CCO | inactive
